# Laboratory results published in the supplement of paper PMC9135407.
# Where “and” joins values, the source holds several entries; their conditions need not be identical. Equal values may be shown once. Where a name gives a salt, the structure may show the parent alone. Among all 5,800 compounds or so, about 620 (11%) showed activity. What follows is part of a selection rich in actives, with near analogues and random picks from the rest. Values without a mark were called inactive.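 How the source made its calls: active = score above a cut-off or among the top three wells of a plate; in these data no inactive exceeds 0.85.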
# Tested on: primary human hepatic stellate cells (donor 1)
# Assay: scaled lipid accumulation score (0 = DMSO-like, 1 = nortriptyline-like); higher = stronger HSC inactivation (lipid re-accumulation), active = hit call of the paper
# Settings: 48 h
# [1] = library stock concentration: 1 mM
# [2] = library stock concentration: 10 mM
# [3] = library stock concentration: 3.33 mM
# [4] = library stock concentration: 80 uM
# [5] = library stock concentration: 400 uM
# [6] = library stock concentration: 2 mM
smiles,measurement,setting,value
O=C(O)CCC/C=C\C[C@@H]1[C@@H](/C=C/[C@@H](O)CCc2cccc(C(F)(F)F)c2)[C@H](O)C[C@@H]1O [17-trifluoromethylphenyl trinor Prostaglandin F2.alpha.],scaled lipid accumulation score,[1],≤ 0
CCN(CC)C(=O)CCC/C=C\C[C@@H]1[C@@H](/C=C/[C@@H](O)CCc2ccccc2)[C@H](O)C[C@@H]1O [17-phenyl trinor Prostaglandin F2.alpha. diethyl amide],scaled lipid accumulation score,[1],≤ 0
"CCS(=O)(=O)N(C)[C@H]1c2cc(C#N)ccc2OC(C)(C)[C@@H]1O [(-)-[3R,4S]-Chromanol 293B]",scaled lipid accumulation score,[2],0.037
NC(CCC(=O)NC(CSN=O)C(=O)NCC(=O)O)C(=O)O [S-Nitroso-L-glutathione],scaled lipid accumulation score,[1],0.026
CNS(=O)(=O)c1ccc(NC(=O)c2ccccc2C(=O)O)cc1 [Phthalysulfathiazole],scaled lipid accumulation score,library stock concentration: 4.8 mM,≤ 0
O=C1C(SCCO)=C(SCCO)C(=O)c2ccccc21 [listing 1 of 3 here],scaled lipid accumulation score,[2],1.2 (active)
N[C@@H](CO)c1ccccc1 [(R)-(-)-2-Phenylglycinol],scaled lipid accumulation score,[1],≤ 0
O=C1C(SCCO)=C(SCCO)C(=O)c2ccccc21 [listing 2 of 3 here],scaled lipid accumulation score,library stock concentration: 16.1 mM,1.05 (active)
O=C1C(SCCO)=C(SCCO)C(=O)c2ccccc21 [listing 3 of 3 here],scaled lipid accumulation score,[2],0.156
O=C1c2cccc(O)c2C(=O)c2c(O)cccc21 [Danthron],scaled lipid accumulation score,library stock concentration: 8.3 mM,0.038
CCN(c1ccccc1)c1cc(=NC)n(C)c(C)n1,scaled lipid accumulation score,[2],≤ 0
CN(C)CCCCCCOc1ccc(-n2ccnc2)cc1,scaled lipid accumulation score,[1],0.054 and 0.003
NC(N)=N[C@@H](CCC(=O)O)C(=O)O [.alpha.-Guanidinoglutaric Acid],scaled lipid accumulation score,[1],≤ 0
NC(N)=N[C@@H](CCC(=O)O)C(=O)O [alpha-Guanidinoglutaric acid],scaled lipid accumulation score,[2],≤ -0.007
O=C(Nc1cccc(C(F)(F)F)c1)Nc1cc(S(=O)(=O)NC2CC2)ccc1-c1ccsc1,scaled lipid accumulation score,[3],0.022
same,scaled lipid accumulation score,[2],0.632
OC(CC1c2ccccc2-c2cncn21)C1CCCCC1 (stereo unspecified),scaled lipid accumulation score,[3],≤ -0.009
same,scaled lipid accumulation score,[2],0.209
Cc1ccc(Nc2c(F)cccc2Cl)c(CC(=O)O)c1 [Lumiracoxib],scaled lipid accumulation score,[3],≤ 0
same,scaled lipid accumulation score,[2],0.025
Cc1ccc(Nc2c(F)cccc2Cl)c(CC(=O)O)c1,scaled lipid accumulation score,[2],≤ 0
CCCCC[C@H](O)/C=C/[C@@H]1c2cc(CCCCC(=O)O)n(-c3ccccc3)c2C[C@H]1O [Piriprost (potassium salt)],scaled lipid accumulation score,[1],≤ 0
O=c1c2ccccc2nc2n1CCc1c-2[nH]c2ccccc12 [Rutaecarpine] [listing 1 of 2 here],scaled lipid accumulation score,[2],0.975 (active)
O=c1c2ccccc2nc2n1CCc1c-2[nH]c2ccccc12 [Rutaecarpine] [listing 2 of 2 here],scaled lipid accumulation score,[3],≤ 0
same,scaled lipid accumulation score,[2],0.58
CN1CCc2ccccc2Cc2[nH]c3ccccc3c2CC1,scaled lipid accumulation score,[2],0.244
CCC(CC)(NC(=O)C(C)C)C(=O)N[C@@H](CCCN=C(N)N)C(=O)NC1(C(=O)NC(c2ccc(F)cc2)c2ccc(F)cc2)CCCC1,scaled lipid accumulation score,[3],≤ -0.009
same,scaled lipid accumulation score,[2],≤ 0
Cc1cnc(-c2cc(N3CCN(C(=O)CCS(C)(=O)=O)CC3)ncc2Cl)c(C)c1,scaled lipid accumulation score,[3],≤ 0
same,scaled lipid accumulation score,[2],≤ 0
CCC(C)[C@H](NC(=O)[C@H](CCCCN)NC(=O)[C@H](CCCCN)NC(=O)[C@H](C)NC(=O)[C@H](CC(C)C)NC(=O)[C@H](C)NC(=O)[C@H](C)NC(=O)[C@H](CC(C)C)NC(=O)[C@H](C)NC(=O)[C@H](CCCCN)NC(=O)[C@H](CC(C)C)NC(=O)[C@H](CC(N)=O)NC(=O)[C@@H](N)[C@@H](C)CC)C(=O)N[C@@H](CC(C)C)C(N)=O (stereo partly specified) [Mastoparan],scaled lipid accumulation score,library stock concentration: 3 mM,≤ -0.012
COC(=O)Nc1ccc(-c2nc(N3CCOCC3)c3cnn(C4CCN(C(=O)OC)CC4)c3n2)cc1,scaled lipid accumulation score,[3],≤ 0
same,scaled lipid accumulation score,[2],≤ 0
c1cncc(CN2CCC(n3ncc4c(N5CCOCC5)nc(-c5ccc6[nH]ccc6c5)nc43)CC2)c1,scaled lipid accumulation score,[3],1.19 (active)
same,scaled lipid accumulation score,[2],1.19 (active)
CNC(=O)Nc1ccc(-c2nc(N3CC4CCC(C3)O4)c3cnn(C4CCC5(CC4)OCCO5)c3n2)cc1,scaled lipid accumulation score,[4],≤ 0
same,scaled lipid accumulation score,[5],0.006
same,scaled lipid accumulation score,[6],≤ 0
same,scaled lipid accumulation score,[3],≤ 0
same,scaled lipid accumulation score,[2],0.733 and 0.772
CN(C)[C@@H]1C(O)=C(C(=O)NCNCCCC[C@H](N)C(=O)O)C(=O)[C@@]2(O)C(O)=C3C(=O)c4c(O)cccc4[C@@](C)(O)[C@H]3C[C@@H]12 [Lymecycline],scaled lipid accumulation score,,0.003
CC(C)(C)OC(=O)Nc1cccc2[nH]ccc12 [(1H-Indol-4-yl)-Carbamic Acid tert-butyl ester],scaled lipid accumulation score,[1],≤ 0
C[C@@H](N)c1ccc(C(=O)Nc2ccnc3[nH]ccc23)cc1,scaled lipid accumulation score,[4],≤ -0.009
same,scaled lipid accumulation score,[5],≤ -0.009
same,scaled lipid accumulation score,[6],0.069
C[C@@H](N)c1ccc(C(=O)Nc2ccnc3[nH]ccc23)cc1.Cl.Cl,scaled lipid accumulation score,[2],1.13 (active)
